HT1080NT lethal = kills 2HG-producing HT-1080-NT fibrosarcoma cells; Potency, µM (doses to about 46.1 µM), usual class: cytotoxic; HT-1080-NT fibrosarcoma viability, CellTiter-Glo ATP luminescence, 48 h; actives 1.6% (n = 360,000);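 further: NT is the 2HG producing partner of a matched IDH1 knockdown line; nearly all actives have a fitted effect of over 55% in size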
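HT-1080-NT; 750 cells/well; 5% FBS RPMI; 48 h compound, 37 degrees C; CellTiter-Glo luminescence; curve fitting and curve-class assignment.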
DT40 TDP1 CPT = growth inhibition of DT40 Tdp1-/-;hTDP1 cells with camptothecin (screen for TDP1 inhibitors) | chicken DT40 Tdp1-/-;hTDP1 cells + 20 nM CPT, ATP luminescence, 48 h | actives 12% (n = 420,000) | Potency, µM (titrated, usually from 46.2 µM), actives largely listed as inhibitors; further: nearly all actives have a fitted effect of over 55% in size
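Cell growth measured by CellTiter-Glo luminescence after a minimum 48 h, 37 C compound exposure with 20 nM CPT in Tdp1-knockout DT40 cells stably expressing hTDP1, seeded 400/well; qHTS titration format.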
HT1080 IDH1KD tx = HT-1080 IDH1 knockdown cell toxicity (counter line). HT-1080 IDH1 knockdown viability, ATP luminescence, 48 h. Potency, µM (titrated, usually from 46.1 µM), actives largely listed as cytotoxic. actives 2% (n = 360,000)
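HT-1080-IDH1KD cells (IDH1 knocked down), 750/well in RPMI with 5% FBS, treated with compound 48 h at 37 degrees C. Viability by CellTiter-Glo luminescence, normalised to DMSO and no-cell wells; concentration-response curves classed.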
uPA surface inh = blocks generation of uPA at the cell surface; actives 0.31% (n = 330,000); AID 540303; cell surface uPA generation assay, qHTS; Potency, µM (titrated, usually from 38.3 µM), actives largely listed as inhibitors; active means well fitted inhibition curve with a large enough effect; inconclusive means small, poorly fitted or top-dose-only effect; inactive means no such curve, though single readings can be large or run the other way; tested in mouse RAW 264.7 cells; further: nearly all actives have a fitted effect of over 55% in size
IL-1B inflam inh = inflammasome signaling inhibition, IL-1 beta readout | THP-1 LPS/ATP IL-1B secretion, AlphaLISA, 16 h; stronger effect = lower value | activity change, % at 57.5 µM | actives 4.7% (n = 360,000) | AID 743279; in the data active means activity change below about -50%; inconclusive means mostly about -30% to -49%
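Secreted IL-1B measured by AlphaLISA bead assay after 16 h compound exposure of THP-1 cells; compounds (final up to 57.5 uM) added 1 h before LPS (250 ng/mL) and ATP (1.25 mM) stimulation; lower signal means less secretion.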
DT40 TDP1 no CPT = qHTS for Inhibitors of human tyrosyl-DNA phosphodiesterase 1 (TDP1): qHTS in cells in absence of CPT; AID 686978, 2013; Potency, µM (highest dose often 46.2 µM), usual class: inhibitors; DT40 Tdp1-/- hTDP1 cells, no CPT, ATP luminescence, 48 h; actives 15% (n = 420,000); further: nearly all actives have a fitted effect of over 55% in size
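Readout: luminescence from CellTiter-Glo after 30 min in the dark at RT. Cells: DT40 Tdp1-/- with stable hTDP1, 400/well. Exposure: compounds alone, ≥48 hr, 37 °C.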
Of the large screens only hits and unclear results are named; the others gave an inactive call. Rows were chosen to be rich in hits. Some 19% of all compounds tested hit in one or more screens of this group. Unless noted, the call rests on the fitted dose curve; in most records, active means well fitted curve in the direction sought with a large enough effect; inconclusive means small, poorly fitted or top-dose-only effect, or another doubt; inactive means no such curve, though single readings can be large; an effect the other way counts as inactive or inconclusive.

CCCCOc1ccc(C(=O)OCC(=O)NC2CCCC2)cc1	DT40 TDP1 no CPT inconclusive
CC(C)(C)CNC(=O)c1cccc2c1C(=O)c1ccc(N3CCCC3)cc1S2(=O)=O	DT40 TDP1 CPT 20.6µM, DT40 TDP1 no CPT 16.4µM
CCN(CC(=O)NC1CCS(=O)(=O)C1)Cc1nc2c(Br)cc(Br)cc2c(=O)[nH]1 (configuration not stated)	none
O=C(NCCCN1CCN(c2ccccc2F)CC1)c1ccc2nc(Cc3ccccc3)oc2c1	DT40 TDP1 CPT inconclusive, DT40 TDP1 no CPT 26µM (no result: HT1080NT lethal, HT1080 IDH1KD tx, uPA surface inh, IL-1B inflam inh)
CCC1CN(C(=O)N2CCC(C(=O)NCc3ccc(OC)cc3OC)CC2)c2cc(C)ccc2O1 (configuration not stated)	DT40 TDP1 CPT inconclusive, DT40 TDP1 no CPT 18.4µM (no result: HT1080NT lethal, HT1080 IDH1KD tx, uPA surface inh, IL-1B inflam inh)
CCCCNC(=S)NNC(=O)c1cc(C2CC2)nc2ccccc12	DT40 TDP1 CPT inconclusive, DT40 TDP1 no CPT 3.7µM
CCCCC1=CC2=CC(=O)C(C)(OC(=O)CC)C(=O)C2=CN1c1ccccc1 (configuration not stated)	DT40 TDP1 CPT inconclusive, DT40 TDP1 no CPT 16µM
O=C(NCCN1CCCCC1)c1cccc2c1C(=O)c1ccc(N3CCCC3)cc1S2(=O)=O	none
Cc1ccc2c(C)c(C(=O)N(Cc3ccncc3)CC3CCCO3)oc2c1C (configuration not stated)	DT40 TDP1 CPT 26µM, DT40 TDP1 no CPT 21µM
O=C1C(CCc2ccccc2)ON=C(c2cnccn2)N1Cc1ccc(F)cc1 (configuration not stated)	DT40 TDP1 CPT inconclusive, DT40 TDP1 no CPT inconclusive (no result: uPA surface inh)
COc1cccc2ccc(CC(O)(c3ccccc3)c3ccccc3)nc12	DT40 TDP1 CPT inconclusive, DT40 TDP1 no CPT 25.9µM (no result: uPA surface inh)
COCCOC(=O)C1=C(C)N=C2SCCC(=O)N2C1c1ccc(OCc2ccccc2)c(OC)c1 (configuration not stated)	none (no result: HT1080NT lethal, HT1080 IDH1KD tx, uPA surface inh, IL-1B inflam inh)
O=C(O)C(Cc1ccc(Cl)cc1)NS(=O)(=O)c1ccc(Cl)cc1 (configuration not stated)	none
CCN(CC)S(=O)(=O)c1cccc(NC(=O)COc2ccc(F)cc2Br)c1	DT40 TDP1 CPT inconclusive, DT40 TDP1 no CPT inconclusive
O=C(CCN1C(=O)c2cccc([N+](=O)[O-])c2C1=O)Nc1nccs1	none
O=c1nc(/C=C/c2cc([N+](=O)[O-])ccc2Cl)cc(C(F)(F)F)[nH]1	DT40 TDP1 CPT inconclusive, IL-1B inflam inh -94.5, DT40 TDP1 no CPT 23.1µM
Cc1ccccc1-n1ncc2c1CC(C)(C)CC2NC(=O)CCC1=NNC(=O)CC1 (configuration not stated)	none
CCC(NC(=O)c1cc(COc2ccc(OC)cc2Cl)on1)c1ccncc1 (configuration not stated)	DT40 TDP1 CPT inconclusive, DT40 TDP1 no CPT 12µM
COc1ccccc1Cn1c(=S)[nH]c2cc(C(=O)NCCN3CCOCC3)ccc2c1=O	none (no result: uPA surface inh)
CC(C)c1ccc(NC2CCCN(C(=O)c3n[nH]c4c3CCC4)C2)cc1 (configuration not stated)	DT40 TDP1 CPT 18µM, IL-1B inflam inh inconclusive, DT40 TDP1 no CPT inconclusive
CCOC(=O)c1[nH]c(C)c(CCC(=O)Nc2ccccc2OCC)c1C	DT40 TDP1 CPT inconclusive, DT40 TDP1 no CPT 16µM (no result: HT1080NT lethal, HT1080 IDH1KD tx, uPA surface inh, IL-1B inflam inh)
COc1ccc(/C=C(/C(=O)c2cccs2)N2C=CC=CC2=C(C#N)C#N)cc1	HT1080NT lethal inconclusive, DT40 TDP1 CPT 1.16µM, HT1080 IDH1KD tx inconclusive, uPA surface inh inconclusive, IL-1B inflam inh -95.2, DT40 TDP1 no CPT 1.16µM
Cc1cccc(NC(=O)CSCC(=O)Nc2cc(Cl)ccc2N2CCN(C)CC2)c1	HT1080NT lethal 15µM, DT40 TDP1 CPT inconclusive, HT1080 IDH1KD tx 15µM, IL-1B inflam inh -79, DT40 TDP1 no CPT inconclusive
CCOc1c(Br)cc(/C=C(\C#N)C(=O)NC2CC2)cc1OC	HT1080NT lethal 23µM, DT40 TDP1 CPT inconclusive, HT1080 IDH1KD tx inconclusive, DT40 TDP1 no CPT inconclusive
COc1ccc(N2CCN(C(=O)C(=O)c3cccc([N+](=O)[O-])c3)CC2)cc1	DT40 TDP1 CPT inconclusive, DT40 TDP1 no CPT inconclusive (no result: uPA surface inh)
COc1ccc(S(=O)(=O)NCc2ccccn2)cc1NC(=O)c1ccccc1	HT1080NT lethal 8.2µM, DT40 TDP1 CPT 4.61µM, HT1080 IDH1KD tx 13µM, DT40 TDP1 no CPT 4.11µM
O=C1NC(=S)S/C1=C\C=C\c1ccc([N+](=O)[O-])o1	HT1080NT lethal 5.8µM, DT40 TDP1 CPT 1.6µM, HT1080 IDH1KD tx 5.2µM, IL-1B inflam inh -98, DT40 TDP1 no CPT 2.3µM
COc1ccc(COc2ccsc2C(=O)Nc2ccc(Cl)cc2)cc1	HT1080NT lethal inconclusive, DT40 TDP1 CPT inconclusive, HT1080 IDH1KD tx inconclusive, DT40 TDP1 no CPT inconclusive (no result: uPA surface inh)
Cc1cccc(C(=O)Oc2csc(=S)n2C(=O)c2cccc(C)c2)c1	HT1080NT lethal 7.31µM, HT1080 IDH1KD tx 4.61µM
COc1ccccc1N1CCN(C(=O)Cn2c(=O)nc(-c3ccccc3)c3ccccc32)CC1	DT40 TDP1 CPT inconclusive, DT40 TDP1 no CPT 15µM (no result: HT1080NT lethal, HT1080 IDH1KD tx, uPA surface inh, IL-1B inflam inh)
COc1ccc(CCNC(=O)C2(C)CCC(=O)N2Cc2ccc(C)cc2)cc1OC (configuration not stated)	none
Cc1cc(C(F)(F)F)n(-c2ccc(N)cc2)n1	none
COCC(=O)Nc1cc(C(=O)NC2C3CC4CC2CC(O)(C4)C3)cc2nc(-c3ccccc3)n(C)c12 (configuration not stated)	none (no result: HT1080NT lethal, HT1080 IDH1KD tx, uPA surface inh, IL-1B inflam inh)
Cn1c(/C(C#N)=C/c2ccccc2Br)nc2ccccc21	DT40 TDP1 CPT 15µM, DT40 TDP1 no CPT 12µM (no result: HT1080NT lethal, HT1080 IDH1KD tx, uPA surface inh, IL-1B inflam inh)
Cn1ccc2c(-c3ccccc3F)cc3c(c21)C1CCC3C1 (configuration not stated)	none (no result: uPA surface inh)

Bioassay records: PubChem, National Center for Advancing Translational Sciences (NCATS)
